# Results taken from PubChem BioAssay.
# Values joined by “and” are separate entries in the source; they are usually repeats but may differ in a detail not shown here. Identical values can stand only once.
# Assay: hepatitis C replication reporter changes, two-sided – Huh7 cells, luciferase reporter, HCV replication inhibitor project, primary screen (AID 1109);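 note: huh7 hepatoma cells harbouring a luciferase neomycin HCV replicon reporter; luciferase luminescence as measure of HCV replicon replication; test concentration not given here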
# Details: Huh7 HCV replicon luciferase reporter, 48 h; higher = more signal
row,Compound,z-score
1,CC(CO)N1C(=O)[C@@H]2C3C(=O)OCCC=C[C@H]3OC23C=CCN(CCN2CCOCC2)C(=O)[C@@H]13 (some centres undefined),-0.38 and -0.851
2,COC(=O)C1=C(C)N(Cc2ccccc2)C2=C(C(C)=O)[C@H](c3ccccc3)[C@@](O)(C(=O)OC)C(=O)N2[C@@H]1c1ccccc1,-0.396 and 0.347
3,CC(C)=NOC[C@@H](O)COCc1ccco1,0.797
4,C[C@@H]1CC[C@H]2C(=O)NC[C@@H](O)CN2[C@H]1c1ccc(Br)cc1,-0.376 and -0.362
5,CCOC(=O)[C@@H]1CC2O[C@]23C[C@@H]1C(=O)N1CCC[C@@H]1[C@H]3O[Si](C)(C)C(C)(C)C (some centres undefined),-0.417 and -0.4
6,C[N+](C)(C)CCCCNC(=O)[C@H]1C[C@H]2C(=O)N[C@@H](CCCC[N+](C)(C)C)C(=O)N2[C@H]1c1ccc(O)cc1,-0.999 and 0.723
7,CC(C)[Si]1(C(C)C)OCc2cc(CCCc3cc4c(c(CCc5ccccc5)n3)[Si](C(C)C)(C(C)C)OC4)nc(CCc3ccccc3)c21,-1.17 and -0.347
8,COC(=O)C1=C(C)N(Cc2ccccc2)C2=C3C(=O)N(c4ccccc4)C(=O)[C@@H]3[C@@](O)(C(=O)OC)C(=O)N2[C@@H]1c1ccccc1,-0.0822 and -0.147
9,CO[C@H]1COC(=O)CC=C[C@H](C)[C@H](OC)COC(=O)[C@@H](C)COC(=O)CC=C[C@@H]1C,0.228 and 0.343
10,C=CCN(C(=O)C1N(c2ccc(CCO)cc2)C(=O)C2C(C(=O)O)C3C=CC21O3)c1ccc(OC)cc1 (centres undefined),0.174 and 0.383
11,COC(=O)[C@@]1(Cc2ccc(F)cc2)[C@H]2c3cc(C(=O)N4CCCC4)n(Cc4c(CO)[nH]cc(C)c4=O)c3C[C@H]2CN1C(=O)c1ccccc1,-1.31 and -1.38
12,CC(CO)N1C(=O)[C@@H]2C3C(=O)OCCC=C[C@H]3OC23C=CCN(c2ccc(Cl)cc2)C(=O)[C@@H]13 (some centres undefined),-0.229 and -0.964
13,C=CCN(CCCC)C(=O)C(c1cccs1)N(C(=O)/C=C\C(=O)O)c1c(Cl)cccc1CO (centres undefined),-0.765 and -0.992
14,CCOC(=O)C[C@H]1[C@H](OC(=O)c2ccccc2-c2ccccc2)[C@@H](NC(=O)c2ccccc2)c2cc(OCCCO)ccc2N1C(=O)c1ccc2ccccc2n1,-1.19 and -0.583
15,C=CCN(C(=O)C1N(c2c(Cl)cccc2CO)C(=O)C2C(C(=O)O)C3C=CC21O3)C(C)(C)C (centres undefined),-0.892 and -0.519
16,C#CCCCON=C1C[C@@H](O)[C@@H](O)[C@@H]2[C@@H]3C(=O)N(C4CCCCC4)C(=O)[C@@H]3CC[C@H]12,-0.147
17,C=CCN(CCCC)C(=O)C1N(c2ccc(CCO)cc2)C(=O)C2C(C(=O)O)C3C=CC21O3 (centres undefined),-0.213 and 1.02
18,C=CCN(C(=O)C1N(c2c(Cl)cccc2CO)C(=O)C2C(C(=O)O)C3C=CC21O3)c1ccc(OC)cc1 (centres undefined),-1.14 and -0.0856
19,CON(C)C(=O)c1nnc2c3ccccc3n(S(=O)(=O)c3ccc(C)cc3)c2n1,1.78 and 1.38
20,CCCC[C@@H]1CN2[C@H](c3ccc(Br)cc3)[C@@H](C)CC[C@H]2C(=O)O1,-0.403 and -0.983

row,Compound,z-score
1,C=CCN(CCCCC)C(=O)C1N(c2ccc(CCO)cc2)C(=O)C2C(C(=O)O)C3C=CC21O3 (centres undefined),0.471 and -0.235
2,C=CCN(Cc1ccccc1)C(=O)C1N(C(C)(C)CO)C(=O)C2C(C(=O)O)C3C=CC21O3 (centres undefined),-1.39 and 0.81
3,O=C1C[C@]2(c3ccc([N+](=O)[O-])cc3)C(=O)N(Cc3ccccc3)c3cc(CO)ccc3[C@H]2N1C1CCCCC1,-0.107 and -2.97
4,C=CCN(Cc1ccccc1)C(=O)C(c1cccs1)N(C(=O)/C=C\C(=O)O)c1c(Cl)cccc1CO (centres undefined),-0.68 and -0.803
5,CCOC(=O)c1ccc(NC(=O)O[C@H]2[C@H](OC(=O)Nc3ccccc3)[C@@H](OC(=O)Nc3ccccc3)[C@@H](OC)O[C@@H]2CO)cc1,-3.3 and -1.82
6,C=C(C)C(=O)OC[C@@H]1CN2[C@@H](CC[C@@H](C)[C@@H]2c2ccc(Br)cc2)C(=O)O1,0.867
7,CC(CO)N1C(=O)[C@@H]2C3C(=O)OCCC=C[C@H]3OC23C=CCN(Cn2nnc4ccccc42)C(=O)[C@@H]13 (some centres undefined),-1.03 and 0.0704
8,O=C(NN=C1C[C@@H](O)[C@@H](O)[C@@H]2[C@@H]3C(=O)N(Cc4ccc5c(c4)OCO5)C(=O)[C@@H]3CC[C@H]12)OCc1ccccc1,0.401
9,COC(=O)[C@@]1(Cc2ccc(OC)cc2)[C@H]2c3cc(C(=O)N(C)C)n(Cc4ccc(O)c(OC)c4)c3C[C@H]2CN1C(=O)c1ccccc1,-1.33 and -1.83
10,O=C1NC(=O)C2C1C=CC(C(O)c1ccc([N+](=O)[O-])cc1)N2Nc1ccc(Cl)cc1Cl (centres undefined),0.175 and -1.19
11,CC(C)=CCCC(C)=CCON=C1C[C@@H](O)[C@@H](O)[C@@H]2[C@@H]3C(=O)N([C@@H](C)c4ccccc4)C(=O)[C@@H]3CC[C@H]12,-0.745
12,COC(=O)C1=C(C)N(Cc2ccccc2)C2=C3C(=O)CCC[C@@H]3[C@@](O)(C(=O)OC)C(=O)N2[C@@H]1c1ccccc1,-0.571 and -2.09
13,CCCC[C@@H]1CN2[C@@H](CC[C@@H](C)[C@@H]2c2ccc(Br)cc2)C(=O)O1,-1.44 and -0.195
14,CCN1C(=O)[C@H]2[C@H]3[C@H](O)[C@H](O)CC(=NOC)[C@@H]3CC[C@H]2C1=O,0.964
15,CC(C)OC(=O)C=C1C[C@@H](c2cccc(C(F)(F)F)c2)O[C@@H](c2cccc(C(F)(F)F)c2)O1,-1.55 and -2.35
16,CC(C)=NO[C@@H](C)c1cc(-c2c(C)cc(C)cc2C)no1,-0.527
17,C=CCN(C(=O)C1N(CCOCCO)C(=O)C2C(C(=O)O)C3C=CC21O3)c1ccc(OC)cc1 (centres undefined),0.51 and -0.102
18,C=CCN(C(=O)C(c1cccs1)N(CCOCCO)C(=O)/C=C\C(=O)O)c1ccc(OC)cc1 (centres undefined),1.49 and 0.42
19,C=CCN(Cc1ccccc1)C(=O)C(c1cccs1)N(C(=O)/C=C\C(=O)O)c1ccc(CCO)cc1 (centres undefined),0.0048 and 0.875
